# The list is not random: actives were taken first. Their share in the collection is about 0.87%.
# TDP1 block = blocks human tyrosyl-DNA phosphodiesterase 1; Q9NUW8; recombinant TDP1, AlphaScreen DNA substrate cleavage; Potency, µM (top dose mostly 130 µM), for inactives: at the highest dose activity change, negative = inhibition, usual class: inhibitors; 0.28% of 350,000 active; AID 485290; note: nearly all actives have a fitted effect of over 40% in size
#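 Compounds were preincubated with Tdp1 (1 nM final) for 15 min at room temperature before substrate (15 nM final) started a 5 min reaction; beads (10 ug/ml final) were then added for 10 min before AlphaScreen detection.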
# KAT2A inh = GCN5L2 (KAT2A) acetyltransferase inhibition | Q92830 | GCN5L2 HAT assay, ThioGlo1 CoA-SH fluorescence | Potency, µM (highest dose often 58.9 µM), inactives show at the highest dose activity change, negative = inhibition, most hits filed as inhibitors | 0.21% of 390,000 active | AID 504327
#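 GCN5L2 (20 nM) in 50mM HEPES pH 7.5, 0.1mM EDTA, 0.01% Tween-20 preincubated 15 min with compounds at room temperature. Reaction started with H3(1-25) 75uM, acetyl-CoA 70uM, ThioGlo1 50uM; CoA-thiol fluorescence (Ex340/Em540) read at 0 and 20 min.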
# BLM helicase inh = inhibitors of human Bloom syndrome helicase BLM; recombinant BLM DNA unwinding, fluorescence dequenching; Potency, µM (doses to about 56.1 µM), for the others: at the top dose activity change, negative = inhibition, actives largely listed as inhibitors; 0.2% of 350,000 active; AID 2528;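 note: plate controls were vehicle for no effect and no enzyme for full effect; nearly all actives have a fitted effect of over 35% in size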
# APE1 inh-1 = inhibitors of human APE1 endonuclease; recombinant APE1, TAMRA/BHQ-2 abasic DNA cleavage fluorescence; Potency, µM (doses to about 65.8 µM), for the others: at the highest dose activity change, negative = inhibition, most hits filed as inhibitors; 0.35% of 350,000 active; AID 2517;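 note: plate controls were vehicle for no effect and reference inhibitor for full effect; nearly all actives have a fitted effect of over 55% in size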
#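 0.75 nM APE1 + cpd, 15 min RT; start w/ 50 nM TAMRA/BHQ-2 THF-abasic dsDNA; kinetic fluor 525/598 nm ×3 reads @60 s; Δ(read3−read1); normalized to DMSO and NSC13755 control wells.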
# RECQ1 inh = RECQ1 (human) helicase inhibition; P46063; RECQ1 DNA unwinding, red fluorescence kinetic read; Potency, µM (titrated, usually from 57.3 µM), for inactives: top-dose activity, negative = inhibition, hits mostly inhibitors; 0.54% of 240,000 active;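 note: plate controls were vehicle for no effect and no enzyme for full effect; nearly all actives have a fitted effect of over 30% in size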
#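 RECQ1T1 50 nM; forked duplex (20 bp + 30-nt ss tails) 200 nM, ATP 2 mM final; pH 8.0, 2 mM MgCl2, 2.5 ug/ml poly(dI-dC); 15 min compound preincubation; discontinuous kinetic read over 2 h at RT.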
# DNA dye displace = DNA dye displacement counter-screen activity; Potency, µM (doses to about 28.5 µM), without a hit: at the top dose activity change, negative = inhibition, hits mostly inhibitors; shares compounds with APE1 inh-1; DNA fluorescent dye displacement counterscreen, fluorescence; 7% of 480 active; AID 2564;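 note: loss of thiazole orange fluorescence as the dye is displaced from duplex DNA; 0% = ThO with dsDNA and no compound and -100% = ThO without dsDNA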
# EndoIV counter = counter-screen for APE1 inhibitors: inhibitors of E. coli endonuclease IV. Potency, µM (doses to about 27.1 µM), without a hit: at the top dose activity change, negative = inhibition, hits mostly inhibitors. E. coli Endo IV, fluorogenic AP-site DNA cleavage. 4% of 560 active. shares compounds with APE1 inh-1;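 note: plate controls were uninhibited enzyme wells for no effect and no enzyme buffer wells for full effect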
# APE1 inh-2 = confirmation of inhibitors of human APE1 endonuclease; Potency, µM (titrated, usually from 57.1 µM), for inactives: at the highest dose activity change, negative = inhibition, usual class: inhibitors; 44% of 750 active; shares compounds with APE1 inh-1; purified APE1, fluorogenic abasic-site DNA cleavage; note: nearly all actives have a fitted effect of over 30% in size
# APE1 FP = compounds that displace a DNA probe from human APE1; Potency, µM (highest dose often 28.5 µM), inactives show top-dose activity, negative = inhibition, actives largely listed as inhibitors; 7% of 480 active; AID 2573; shares compounds with APE1 inh-1; APE1 binding to TAMRA-labelled double-stranded DNA, fluorescence polarization displacement
# * hit, by the source's call; i = inactive; ? = inconclusive; / = no result given; ! = repeats disagree; [ ] = another dose, or the depositor's remark. Calls come from the whole dose curve; as a rule, active = well fitted curve in the direction sought with a large enough effect; inconclusive = small, poorly fitted or top-dose-only effect, or another doubt; inactive = no such curve, though single readings can be large; an effect the other way counts as inactive or inconclusive. Unless noted, % is set by controls: 0 for no effect and ±100 for the full control effect; potency is the fitted concentration of half-maximal effect.
SMILES,TDP1 block,KAT2A inh,BLM helicase inh,APE1 inh-1,RECQ1 inh,EndoIV counter,APE1 inh-2,others
O=C(/C=C/c1ccc(O)c(O)c1)O[C@H](Cc1ccc(O)c(O)c1)C(=O)O,/,-16%,22µM*,0.13µM*,3.5µM*,100%,0.63µM*,DNA dye displace=-5%;APE1 FP=-34%
C=C1C=C(C(F)F)n2ncc(C(=O)Nc3ccccc3OCC)c2N1,/,/,/,58%,/,/,/,
CC(C)CCNC(=O)C1CCN(C(=O)N2CCOc3ccc(Cl)cc32)CC1,0%,-8%,-9%,/,/,/,/,
CCn1c(SCC(=O)NCc2ccco2)nnc1-c1cccs1,50µM*,-16%,-20%,35µM*,-5%,-2%,?,DNA dye displace=?;APE1 FP=-14%
c1nc(NC2CCCCC2)c2[nH]cnc2n1,9%,-2%,0%,2%,-2%,/,/,
CC(=O)NC1C(OC2OC(CC(O)C3OC([N+]4=CCC(=O)NC4=O)C(O)C3O)C(O)C(O)C2NC(=O)/C=C/CCCCCCCCC(C)C)OC(CO)C(O)C1O (configuration not stated),13%,-8%,/,-3%,25%,/,/,
Cn1c(=O)c2c(ncn2CC(=O)N/N=C/c2c[nH]c3ccccc23)n(C)c1=O,79µM*,2%,-4%,8%,-6%,/,?,
Cc1ccc(NC(=O)CSc2nc3ccccc3c3nc(CCc4c(C)n[nH]c4C)nn23)cc1F,79µM*,-5%,?,5%,-12%,/,?,
CCN(CC)c1ccc(C(=C2C=CC(=[N+](CC)Cc3cccc(S(=O)(=O)[O-])c3)C=C2)c2ccc(N(CC)Cc3cccc(S(=O)(=O)O)c3)cc2)cc1,26%,10µM*,25µM*,?,4µM*,28µM*,22µM*,DNA dye displace=?;APE1 FP=25µM*
COc1cc2oc(=O)cc(-c3cccc(-c4ccc(C(C)=O)cc4)c3)c2c(OC)c1OC,3%,-8%,-6%[75.6 µM],-7%,-9%[81.1 µM],/,/,
COc1cc(/C=C2\C(=O)ON=C2c2ccccc2)cc(OC)c1OC,-1%,0%,2%,-10%,-2%,/,/,
O=C(CCC1CCCC1)Nc1ccccc1-c1ccccc1,5%,-2%,-4%,-1%,-12%,/,/,
Cc1ccc(C(=O)O)cc1-n1c(C)cc(C=O)c1C,18µM*,-3%,-4%,?,i,/,?,
O=C(CCC1CCCCC1)Nc1ccccc1-c1ccccc1,/,3.2µM*,-9%,-3%,-17%,/,/,
CC1CCc2c(sc(NC(=O)/C=C/c3cccs3)c2C(=O)O)C1 (configuration not stated),-7%,-19%,-6%,12µM*,/,/,/,
CCC(C)C(=O)OCC1(c2ccc(C)cc2OC(=O)C(C)C)CO1 (configuration not stated),/,-17%,-12%,?,-14%,-9%,11µM*,DNA dye displace=?;APE1 FP=?
COc1ccc(/C=C(\C#N)c2nc3ccc(C)cc3[nH]2)cc1Oc1ccc(C(F)(F)F)cc1[N+](=O)[O-],8%,2.8µM*,-7%,-6%,9%,/,/,
Cn1cncc1C#Cc1c(C=O)n(C)c2ccccc12,56µM*,-5%,/,-8%,/,/,/,
O=C(CSc1nc2cc(Cl)c(Cl)cc2[nH]1)c1ccc2c(c1)OCO2,1%,-4%,-15%,?,-2%,-2%,?,DNA dye displace=36%;APE1 FP=10%
N#Cc1c(-c2ccc(-c3ccccc3)cc2)no[n+]1[O-],/,/,/,-7%,/,/,/,
COc1cccc(-c2no[n+]([O-])c2C#N)c1,/,/,/,-4%,/,/,/,
CC12CC3OS(=O)OC3CC3C4C(C(OCc5ccccc5)C31)C42 (configuration not stated),5%[21 µM],/,0%[12.4 µM],4%[12.4 µM],-8%[11.5 µM],/,/,
CN(C)[C@H]1C(=O)C(C(=O)NCN2CCCC2)=C(O)[C@]2(O)C(=O)C3=C(O)c4c(O)cccc4[C@@](C)(O)[C@H]3C[C@@H]12,?,?,-13%[21.4 µM],/,-21%[25.9 µM],-9%,-11%[24.4 µM],DNA dye displace=5%;APE1 FP=?
CC1(C)CC(=O)C2=C(C1)c1c(ccc3ccccc13)NC2c1ccc(C(=O)O)cc1 (configuration not stated),/,-30%,-3%,9%,/,/,/,
COc1ccc(C(=O)CSc2nnc(-c3ccco3)c(-c3ccco3)n2)cc1,-3%,-27%,?,18µM*,-26%,1%,?,DNA dye displace=?;APE1 FP=?
SMILES,TDP1 block,KAT2A inh,BLM helicase inh,APE1 inh-1,RECQ1 inh,EndoIV counter,APE1 inh-2,others
O=C(COC(=O)/C=C/c1ccc(Br)o1)Nc1ccccc1F,16µM*,-9%,-20%,?,-17%,/,/,
CCCC(=O)Nc1nnc(Sc2ccc(N(C)C)cc2)s1,-1%,-2%,-2%,3%,-6%,/,/,
O=C1C2C3C=CC(CC3)C2C(=O)N1c1nccs1 (configuration not stated),10µM*,-16%,-28%,6.3µM*,22µM*,26%,?,DNA dye displace=54%;APE1 FP=-45%
COc1ccccc1C(=O)NC(=S)/C=C1/N(C)c2ccccc2C1(C)C,3%,-6%,-9%,8%,-9%,/,/,
COc1cccc(Nc2ncc3nc(-c4ccc(F)cc4)c(=O)n(CCC#N)c3n2)c1,/,2%,0%,-2%,-8%,/,/,
Cc1ccccc1NC(=O)CSc1nnc(-c2ccco2)c(-c2ccco2)n1,-12%,?,1%,4.5µM*,i,15%,16µM*,DNA dye displace=-24%;APE1 FP=-8%
CC(=O)N[C@H]1C(O[C@@H]2O[C@H](C[C@@H](O)[C@H]3O[C@@H](N4CCC(=O)NC4=O)[C@H](O)[C@@H]3O)[C@H](O)[C@H](O)[C@H]2NC(=O)/C=C/CCCCCCCCCCC(C)C)OC(CO)[C@@H](O)[C@@H]1O (some centres not stated),12%,-3%,-9%,7.9µM*,-9%,11%[57.1 µM],2.5µM*,DNA dye displace=103%[57.1 µM];APE1 FP=-57%[57.1 µM]
CC(C)(C)OC(=O)C[C@H]1C/C=C\C[C@@H](CC(=O)N(CCO)Cc2ccccc2)C(=O)N[C@H](C(C)(C)C)COC1=O,0%,0%,/,-30%,/,/,/,
S=c1ccss1,10%,25µM*,1%,-3%,-5%,/,/,
O=C(O)c1ccc(-c2ccc(/C=C3\NC(=O)N(Cc4ccc(Cl)cc4)C3=O)o2)cc1Cl,?,-16%,30%,?,?,/,16µM*,

# Source: PubChem (National Center for Advancing Translational Sciences (NCATS))
